Consider 17 compounds from PubChem BioAssay.

A number with no mark means an inactive call. How the calls were made is not given here.

Chain of Pantothenate synthetase (Mycobacterium tuberculosis (strain ATCC 25618 / H37Rv)) (P9WIL5 whole entry, looked up): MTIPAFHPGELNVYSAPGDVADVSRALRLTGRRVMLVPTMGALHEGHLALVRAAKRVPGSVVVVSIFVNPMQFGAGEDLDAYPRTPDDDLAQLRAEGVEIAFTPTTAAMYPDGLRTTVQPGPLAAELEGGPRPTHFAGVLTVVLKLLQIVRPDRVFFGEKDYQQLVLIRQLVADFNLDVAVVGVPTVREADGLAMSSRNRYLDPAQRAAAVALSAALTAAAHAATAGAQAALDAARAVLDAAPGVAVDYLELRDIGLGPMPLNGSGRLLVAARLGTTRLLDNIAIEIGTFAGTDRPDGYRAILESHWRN

The test addresses Pantothenate synthetase (Mycobacterium tuberculosis (strain ATCC 25618 / H37Rv)) (UniProt P9WIL5). Nature of the test: Recombinant Mtb pantothenate synthetase (PanC) inhibitors, coupled enzyme, confirmatory (AID 375).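 Further: 0% = full reaction with vehicle and 100% = no enzyme background.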 The following applies: coupled enzyme assay; at 10 µM, hits give high values.
As to `Cc1cc(NC(=O)COc2cccc(Oc3ccccc3)c2)no1`, the inhibition (commonly how much of the control response was suppressed) was 8%. Regarding `COc1ccc(S(=O)(=O)NCC(c2cccnc2)N2CCN(C)CC2)cc1C` (configuration not stated), the inhibition was 0%. To `Cc1cc(C)n(-c2nc3sc4c(c3c3nnc(SCC(N)=O)n23)CC(C)(C)OC4)n1` belongs 0%.

Consider `COc1ccc(S(=O)(=O)N2CCCC2C(=O)Nc2ccc(C)cc2)cc1` (configuration not stated), for which the inhibition was 0%.

With `O=c1oc2ccccc2c(O)c1CN1CCCCC1`, the inhibition is 0%. To `CCCCC[C@H](O)/C=C/[C@H]1C=CC(=O)[C@@H]1C/C=C\CCCC(=O)O` belongs 0%; to `Cc1ccc2c(c1C)NC(C)CC2C` (configuration not stated), 0%; to `COc1ccccc1NCN1C(=O)CCC1=O`, 3%. Then `COc1ccc(-c2noc(CSc3nc(N)c(-c4ccccc4)c(=O)[nH]3)n2)cc1OC`, with 9%; and `COc1ccc(CN(CC(=O)NCc2ccco2)C(=O)CCC(=O)Nc2nccs2)cc1`, with 0%. With `COc1cccc(OCc2nc3ccccc3[nH]2)c1`, the inhibition was 0%.

As for `CCCCN(CCCNC(=O)C1CCN(S(=O)(=O)CC)CC1)c1ccccc1`, the inhibition is 0%. To `COc1ccc(C2CC(c3ccco3)n3ncnc3N2)cc1` (configuration not stated) belongs 4%; to `Nc1ccc(C(=O)OCCCc2nc3ccccc3[nH]2)cc1`, 3%; to `O=S(=O)(c1ccc(S(=O)(=O)N(Cc2ccco2)Cc2ccccc2Cl)cc1)N1CCCC1`, 0%. Then `COc1ccc(CC(NC(C)=O)C(=O)N2CCN(C(=O)N(C(C)C)C(C)C)CC2)cc1` (configuration not stated), with 0%; and `COc1cccc(C2=NOC(C(=O)Nc3cc(C)nn3-c3ccccc3)C2)c1OC` (configuration not stated), with 0%.
